Activity calls are given as the source filed them. The calls were made as follows: active = hit-call score of the fitted dose curve at least 0.9, where 1 is the maximum; inactive = score below 0.9.
What was measured:
[1] = ATG_M_32_CIS: Attagene CIS-FACTORIAL HepG2 Assay for M32 Transcription Factor (Internal Marker) (AID 2282949); details: HepG2 Attagene cis-factorial M32 reporter, mRNA; actives raise or lower the signal;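 also: background control marker of the multiplexed CIS panel rather than a real target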
Summary of the method: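 Internal background marker read-out: RT-PCR/capillary electrophoresis fluorescence of reporter transcripts from transiently transfected HepG2 cells after 24 h chemical exposure. Activity fitted bidirectionally relative to DMSO negative control.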

[2] = ATG_M_06_CIS: Attagene CIS-FACTORIAL HepG2 Assay for M06 Transcription Factor (Internal Marker) (AID 2282950); details: HepG2 Attagene CIS-FACTORIAL M06 internal marker reporter; actives raise or lower the signal
Summary of the method: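 Internal background marker within multiplexed cis-reporter HepG2 system. Cells transiently transfected, dosed 24 h; reporter mRNA measured by RT-PCR, HpaI digestion and capillary electrophoresis. Bidirectional fit relative to DMSO.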

[3] = molecular target: Hypoxia-inducible factor 1-alpha (Homo sapiens) (UniProt Q16665); test: ATG_HIF1a_CIS: Attagene CIS-FACTORIAL HepG2 Assay for human Hypoxia Inducible Factor 1 (HIF1A) (AID 2282951); details: HepG2 Attagene cis-factorial HIF1a reporter transcription; actives raise or lower the signal
Chain of Hypoxia-inducible factor 1-alpha (Homo sapiens) (Q16665 whole entry, looked up): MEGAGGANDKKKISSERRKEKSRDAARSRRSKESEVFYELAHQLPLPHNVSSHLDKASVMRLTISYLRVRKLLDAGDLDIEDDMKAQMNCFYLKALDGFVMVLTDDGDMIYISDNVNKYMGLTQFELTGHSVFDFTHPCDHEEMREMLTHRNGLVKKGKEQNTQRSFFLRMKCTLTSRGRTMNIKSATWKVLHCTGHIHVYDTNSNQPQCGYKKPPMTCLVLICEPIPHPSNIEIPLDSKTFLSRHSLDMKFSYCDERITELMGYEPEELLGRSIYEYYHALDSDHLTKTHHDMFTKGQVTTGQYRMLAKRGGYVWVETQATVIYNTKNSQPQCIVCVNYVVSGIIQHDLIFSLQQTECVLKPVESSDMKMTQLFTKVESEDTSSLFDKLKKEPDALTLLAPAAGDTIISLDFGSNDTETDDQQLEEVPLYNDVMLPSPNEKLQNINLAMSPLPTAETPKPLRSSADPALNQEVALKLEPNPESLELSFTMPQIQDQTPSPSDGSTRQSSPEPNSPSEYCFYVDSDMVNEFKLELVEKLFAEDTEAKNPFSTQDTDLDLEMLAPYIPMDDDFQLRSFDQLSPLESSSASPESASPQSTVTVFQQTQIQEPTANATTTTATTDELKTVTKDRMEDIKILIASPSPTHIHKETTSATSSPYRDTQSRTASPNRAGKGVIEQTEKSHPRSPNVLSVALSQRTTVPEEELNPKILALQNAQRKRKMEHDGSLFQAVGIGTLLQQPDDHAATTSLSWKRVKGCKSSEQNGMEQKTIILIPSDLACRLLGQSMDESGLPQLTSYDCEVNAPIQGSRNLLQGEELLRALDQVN
Summary of the method: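 After 24 h chemical exposure of reporter-transfected HepG2 cells, reporter cDNA was PCR-amplified, labelled by 6-FAM primer extension (2 min 95 C, 20 s 68 C, 10 min 72 C), HpaI-cut (2 h, 37 C) and analysed by CE.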

[4] = molecular target: Hepatocyte nuclear factor 6 (Homo sapiens) (UniProt Q9UBC0); test: ATG_HNF6_CIS: Attagene CIS-FACTORIAL HepG2 Assay for human Hepatocyte Nuclear Factor 6 (HNF6) (AID 2282952); details: HepG2 Attagene cis-factorial HNF6 reporter transcription; actives raise or lower the signal
Chain of Hepatocyte nuclear factor 6 (Homo sapiens) (Q9UBC0 whole entry, looked up): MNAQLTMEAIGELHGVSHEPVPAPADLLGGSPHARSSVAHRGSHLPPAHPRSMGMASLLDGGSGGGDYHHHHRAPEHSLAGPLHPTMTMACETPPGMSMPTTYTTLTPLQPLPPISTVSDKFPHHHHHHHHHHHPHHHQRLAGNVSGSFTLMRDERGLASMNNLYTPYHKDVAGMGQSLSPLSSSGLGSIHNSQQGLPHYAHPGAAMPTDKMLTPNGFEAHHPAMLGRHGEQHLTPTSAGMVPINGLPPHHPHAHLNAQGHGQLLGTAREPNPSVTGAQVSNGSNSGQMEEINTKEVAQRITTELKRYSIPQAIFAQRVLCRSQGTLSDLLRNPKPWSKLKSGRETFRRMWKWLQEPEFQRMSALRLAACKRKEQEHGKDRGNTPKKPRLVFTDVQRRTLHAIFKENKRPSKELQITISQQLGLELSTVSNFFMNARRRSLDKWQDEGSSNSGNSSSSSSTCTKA
Summary of the method: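 HepG2 cells transiently transfected with cis-element-driven multiple reporter transcription units, dosed 24 h; reporter mRNA quantified by RT-PCR, FAM primer extension, HpaI digestion and capillary electrophoresis; bidirectional fit versus DMSO baseline.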

[5] = molecular target: Heat shock factor protein 1 (Homo sapiens) (UniProt Q00613); test: ATG_HSE_CIS: Attagene CIS-FACTORIAL HepG2 Assay for human Heat Shock Transcription Factor 1 (HSE) (AID 2282953); details: HepG2 HSE cis-reporter, Attagene RNA transcription; actives raise or lower the signal
Chain of Heat shock factor protein 1 (Homo sapiens) (Q00613 whole entry, looked up): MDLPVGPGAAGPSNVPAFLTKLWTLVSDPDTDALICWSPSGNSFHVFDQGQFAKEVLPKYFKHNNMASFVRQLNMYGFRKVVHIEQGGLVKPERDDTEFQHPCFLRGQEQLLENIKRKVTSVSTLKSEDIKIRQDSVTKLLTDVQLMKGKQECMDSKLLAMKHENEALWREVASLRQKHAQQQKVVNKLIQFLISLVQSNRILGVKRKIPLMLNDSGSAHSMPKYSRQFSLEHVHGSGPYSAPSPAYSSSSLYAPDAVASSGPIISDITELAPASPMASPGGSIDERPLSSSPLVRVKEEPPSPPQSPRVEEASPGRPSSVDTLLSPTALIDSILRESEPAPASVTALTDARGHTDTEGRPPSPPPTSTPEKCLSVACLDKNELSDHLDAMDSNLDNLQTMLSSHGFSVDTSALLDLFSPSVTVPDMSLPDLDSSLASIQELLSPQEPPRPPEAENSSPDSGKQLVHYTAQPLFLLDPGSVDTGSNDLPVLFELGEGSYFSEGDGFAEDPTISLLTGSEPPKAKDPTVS
Summary of the method: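 HepG2 cells transfected with cis-promoter reporter units sensing endogenous transcription factor activity; reporter mRNA quantified 24 h post-dose by RT-PCR and capillary electrophoresis of 6-FAM-labelled products. Bidirectional fitting against DMSO.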

[6] = ATG_MRE_CIS: Attagene CIS-FACTORIAL HepG2 Assay for human Metal Responsive Element (MRE) (AID 2282954); details: HepG2 MRE cis-reporter transcription, Attagene multiplex; actives raise or lower the signal
Summary of the method: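 HepG2 cells transiently transfected with multiple cis-element reporter units measure endogenous MTF1-driven transcription. After 24 h compound exposure, reporter mRNA is quantified by RT-PCR with 6-FAM labelling, HpaI digestion and capillary electrophoresis; bidirectional fits versus DMSO.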

[7] = ATG_PBREM_CIS: Attagene CIS-FACTORIAL HepG2 Assay for human Phenobarbital-responsive Enhancer Module (PBREM) (AID 2282955); details: HepG2 PBREM cis-reporter, Attagene multiplexed transcription; actives raise or lower the signal
Summary of the method: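 Measures endogenous factor action on a phenobarbital-responsive enhancer module. HepG2 transiently carrying cis reporters, 24 h treatment, mRNA read-out by RT-PCR plus capillary electrophoresis.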

[8] = molecular target: Paired box protein Pax-6 (Homo sapiens) (UniProt P26367); test: ATG_Pax6_CIS: Attagene CIS-FACTORIAL HepG2 Assay for human Paired Box 6 (PAX6) (AID 2282956); details: HepG2 CIS-FACTORIAL PAX6 reporter transcription, RNA readout; actives raise or lower the signal
Chain of Paired box protein Pax-6 (Homo sapiens) (P26367 whole entry, looked up): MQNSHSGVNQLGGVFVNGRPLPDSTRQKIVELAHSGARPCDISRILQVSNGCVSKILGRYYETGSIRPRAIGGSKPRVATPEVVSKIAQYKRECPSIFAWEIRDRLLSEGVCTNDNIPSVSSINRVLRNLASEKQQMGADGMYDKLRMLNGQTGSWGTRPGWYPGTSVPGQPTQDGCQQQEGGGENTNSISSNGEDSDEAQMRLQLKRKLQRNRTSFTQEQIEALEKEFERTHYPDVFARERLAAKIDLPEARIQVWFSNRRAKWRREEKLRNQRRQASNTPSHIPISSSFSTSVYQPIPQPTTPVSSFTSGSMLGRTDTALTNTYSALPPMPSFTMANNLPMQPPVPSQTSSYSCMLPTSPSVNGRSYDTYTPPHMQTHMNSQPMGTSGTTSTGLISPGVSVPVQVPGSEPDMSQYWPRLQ
Summary of the method: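 HepG2 cells transiently transfected with multiplexed cis-promoter reporter units (endogenous TF activity) were dosed for 24 h. Reporter mRNA was quantified by RT-PCR, 6-FAM labeling, HpaI digestion and capillary electrophoresis; bidirectional fitting versus DMSO baseline.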

[9] = ATG_PPRE_CIS: Attagene CIS-FACTORIAL HepG2 Assay for human Peroxisome Proliferator-activated Response Element (PPRE) (AID 2282958); details: HepG2 PPRE cis-element reporter, Attagene transcription factor profiling; actives raise or lower the signal
Summary of the method: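 PPRE activity in HepG2: transient cis-reporter transfection, 24 h compound incubation, reporter mRNA by RT-PCR and CE fluorescence; gain/loss fitted against DMSO.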

[10] = ATG_RORE_CIS: Attagene CIS-FACTORIAL HepG2 Assay for human RAR-related Orphan Receptor Element (RORE) (AID 2282959); details: HepG2 Attagene cis-factorial RORE reporter, mRNA; actives raise or lower the signal
Summary of the method: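 A 24-hour exposure of transfected HepG2 hepatoma cells precedes RNA isolation and reporter RT-PCR. Labeled products are digested with HpaI and resolved by capillary electrophoresis, with gain or loss of signal scored relative to DMSO.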

[11] = ATG_Sox_CIS: Attagene CIS-FACTORIAL HepG2 Assay for human SRY-box transcription factor (SOX) (AID 2282960); details: HepG2 Attagene cis-factorial SOX reporter, mRNA; actives raise or lower the signal
Summary of the method: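 HepG2, cis reporter units, 24 h exposure. Reporter mRNA: RT-PCR → FAM labelling → HpaI → CE fluorescence. Bidirectional fit vs DMSO.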

[12] = molecular target: Transcription factor Sp1 (Homo sapiens) (UniProt P08047); test: ATG_Sp1_CIS: Attagene CIS-FACTORIAL HepG2 Assay for human Specificity Protein 1 (Sp1) (AID 2282961); details: HepG2 Sp1 cis-reporter transcription, actives raise or lower the signal
Chain of Transcription factor Sp1 (Homo sapiens) (P08047 whole entry, looked up, the tested form may be a part): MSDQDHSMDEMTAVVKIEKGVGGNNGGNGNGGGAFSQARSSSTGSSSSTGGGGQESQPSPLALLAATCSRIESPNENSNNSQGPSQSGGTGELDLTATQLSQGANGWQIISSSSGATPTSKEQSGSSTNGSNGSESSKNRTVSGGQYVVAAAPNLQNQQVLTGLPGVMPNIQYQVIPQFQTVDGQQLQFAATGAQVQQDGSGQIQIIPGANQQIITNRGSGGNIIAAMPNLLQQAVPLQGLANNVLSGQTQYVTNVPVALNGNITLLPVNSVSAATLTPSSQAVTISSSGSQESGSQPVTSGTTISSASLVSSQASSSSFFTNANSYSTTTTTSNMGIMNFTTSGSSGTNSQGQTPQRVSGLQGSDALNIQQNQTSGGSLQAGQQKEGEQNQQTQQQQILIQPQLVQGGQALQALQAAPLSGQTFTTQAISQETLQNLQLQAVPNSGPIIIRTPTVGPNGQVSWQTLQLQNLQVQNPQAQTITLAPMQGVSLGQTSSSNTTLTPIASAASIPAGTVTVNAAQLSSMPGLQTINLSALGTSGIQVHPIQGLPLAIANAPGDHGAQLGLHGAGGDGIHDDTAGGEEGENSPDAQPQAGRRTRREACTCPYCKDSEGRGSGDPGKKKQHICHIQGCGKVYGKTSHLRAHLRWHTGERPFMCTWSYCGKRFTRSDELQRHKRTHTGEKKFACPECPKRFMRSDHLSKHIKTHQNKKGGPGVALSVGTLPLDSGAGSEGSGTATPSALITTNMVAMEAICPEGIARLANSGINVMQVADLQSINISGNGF
Summary of the method: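 Liver-derived HepG2 cells, cis-element reporter library, 24 h treatment; RNA isolated, cDNA amplified with reporter-specific primers, FAM-labeled fragments sized on capillary analyzer. DMSO baseline, bidirectional curve fit.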

[13] = ATG_SREBP_CIS: Attagene CIS-FACTORIAL HepG2 Assay for human Sterol Regulatory Element Binding (SREBP) (AID 2282962); details: HepG2 Attagene cis-factorial SREBP reporter, mRNA; actives raise or lower the signal
Summary of the method: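 HepG2 cells transiently transfected with multiplexed cis-element reporter units report endogenous transcription factor activity. After 24 h of chemical exposure, reporter mRNA was quantified by RT-PCR, 6-FAM labelling, HpaI digestion and capillary electrophoresis; bidirectional fits used DMSO as baseline.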

[14] = molecular target: Signal transducer and activator of transcription 3 (Homo sapiens) (UniProt P40763); test: ATG_STAT3_CIS: Attagene CIS-FACTORIAL HepG2 Assay for human Signal Transducer and Activator of Transcription 3 (STAT3) (AID 2282963); details: HepG2, Attagene cis-factorial STAT3 reporter transcription; actives raise or lower the signal
Chain of Signal transducer and activator of transcription 3 (Homo sapiens) (P40763 whole entry, looked up): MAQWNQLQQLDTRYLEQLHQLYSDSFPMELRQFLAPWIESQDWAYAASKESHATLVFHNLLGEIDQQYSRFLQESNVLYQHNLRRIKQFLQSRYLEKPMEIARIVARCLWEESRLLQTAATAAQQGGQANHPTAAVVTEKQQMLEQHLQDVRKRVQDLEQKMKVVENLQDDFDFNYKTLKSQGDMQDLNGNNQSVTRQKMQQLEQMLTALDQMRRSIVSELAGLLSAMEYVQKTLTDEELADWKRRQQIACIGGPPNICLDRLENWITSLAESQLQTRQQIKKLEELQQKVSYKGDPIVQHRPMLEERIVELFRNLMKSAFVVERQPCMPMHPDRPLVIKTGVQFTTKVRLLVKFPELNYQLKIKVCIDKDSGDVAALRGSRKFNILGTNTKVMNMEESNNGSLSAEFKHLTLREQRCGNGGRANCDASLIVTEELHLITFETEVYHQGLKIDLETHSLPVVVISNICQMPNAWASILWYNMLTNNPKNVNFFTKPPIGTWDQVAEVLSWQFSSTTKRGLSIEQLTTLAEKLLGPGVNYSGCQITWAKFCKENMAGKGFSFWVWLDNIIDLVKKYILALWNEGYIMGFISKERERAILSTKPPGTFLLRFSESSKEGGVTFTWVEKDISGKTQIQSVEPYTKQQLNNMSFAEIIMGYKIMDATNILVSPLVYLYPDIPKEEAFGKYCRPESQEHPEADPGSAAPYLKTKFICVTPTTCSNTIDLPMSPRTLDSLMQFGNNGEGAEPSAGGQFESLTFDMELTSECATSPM
Summary of the method: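 HepG2 cells transiently transfected with cis-element-driven multiple reporter transcription units; after 24 h chemical exposure, reporter mRNA measured by RT-PCR, 6-FAM primer-extension labelling, HpaI digestion and capillary electrophoresis. Bidirectional fitting versus DMSO baseline.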

[15] = ATG_TA_CIS: Attagene CIS-FACTORIAL HepG2 Assay for human TA Basal Promoter (AID 2282964); details: HepG2 Attagene CIS-factorial TA basal promoter reporter; actives raise or lower the signal
Summary of the method: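 HepG2 cells transiently transfected with multiple reporter units under cis promoter elements, reporting endogenous transcription factor activity; this endpoint tracks the TA basal promoter as background control. Reporter mRNA after 24 h dosing measured by RT-PCR/capillary electrophoresis; bidirectional fits versus DMSO.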

[16] = ATG_TCF_b_cat_CIS: Attagene CIS-FACTORIAL HepG2 Assay for human T-Cell-Factor with beta-catenin (TCF/b-cat) (AID 2282965); details: HepG2 TCF/beta-catenin cis-reporter transcription, actives raise or lower the signal
Summary of the method: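 HepG2 cells transiently transfected with multiple cis-promoter-regulated reporter transcription units, so endogenous transcription factor activity is measured. Reporter mRNA read 24 hours after dosing by RT-PCR, fluorescent labelling and capillary electrophoresis; bidirectional fitting against DMSO.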

[17] = ATG_TAL_CIS: Attagene CIS-FACTORIAL HepG2 Assay for human TAL Basal Promoter (AID 2282966); details: HepG2 Attagene cis-factorial TAL promoter reporter; actives raise or lower the signal;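 also: background control endpoint measuring basal TAL promoter reporter mRNA not a specific factor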
Summary of the method: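 HepG2 cells were transiently transfected with promoter-driven multiplexed reporter units and dosed for 24 h. Reporter mRNA was measured by RT-PCR with capillary electrophoresis fluorescence; bidirectional fits used DMSO as baseline, serving as a background control.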

[18] = ATG_VDRE_CIS: Attagene CIS-FACTORIAL HepG2 Assay for human Vitamin D Receptor Element (VDRE) (AID 2282968); details: HepG2 VDRE cis-reporter transcription, actives raise or lower the signal
Summary of the method: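 HepG2 cells transiently transfected with cis-element reporter units, dosed 24 h; reporter mRNA measured by RT-PCR, 6-FAM labeling, HpaI digestion and capillary electrophoresis. Activity fitted bidirectionally against DMSO baseline.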

[19] = ATG_PXRE_CIS: Attagene CIS-FACTORIAL HepG2 Assay for human Pregnane X Receptor Element (PXRE) (AID 2282957); details: HepG2 Attagene CIS-FACTORIAL PXRE reporter, mRNA; actives raise or lower the signal
Summary of the method: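 HepG2 cells transiently transfected with cis-regulated multiple reporter transcription units; endogenous factor activity measured as reporter mRNA 24 h after dosing. RT-PCR, fluorescent primer extension, HpaI digestion, capillary electrophoresis; bidirectional fit versus DMSO baseline.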

[20] = ATG_TGFb_CIS: Attagene CIS-FACTORIAL HepG2 Assay for human Transforming Growth Factor (TGF) (AID 2282967); details: HepG2 Attagene CIS TGFb reporter, mRNA transcription; actives raise or lower the signal
Summary of the method: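 HepG2 cells transiently transfected with cis-promoter-driven multiple reporter units measure endogenous TF activity; reporter mRNA quantified at 24 h by RT-PCR, FAM labeling, HpaI digestion and capillary electrophoresis. Bidirectional fit vs DMSO.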

Measured: AC50

COC(=O)C(F)(F)C(F)(F)C(F)(F)C(F)(F)C(F)(F)F
not listed: [19] | [20]
inactive: all other assays above

CCCCCCCCCCCCCCC
not listed: [9] | [11] | [17]
inactive: all other assays above

C=CC(=O)OCCN(CC)CC
active: [5] 152 µM | [6] 62.9 µM | [8] 58.9 µM | [13] 61.8 µM | [18] 62.9 µM
not listed: [19]
inactive: all other assays above

Oc1ccc(Cc2ccccc2O)cc1
active: [19] 46 µM | [18] 64.5 µM
not listed: [8] | [13]
inactive: all other assays above

CN(CCO)S(=O)(=O)C(F)(F)C(F)(F)C(F)(F)C(F)(F)C(F)(F)C(F)(F)C(F)(F)C(F)(F)F
not listed: [5] | [20]
inactive: all other assays above

O=C(O)C(=O)O
not listed: [8] | [9] | [10] | [19]
inactive: all other assays above
